Reference: PubChem BioAssay (NCATS)
Results filed as inconclusive are left out. Unmarked numbers belong to inactive results. The source made the active and inactive calls. Calls come from the whole dose curve; as a rule, active = well fitted curve in either direction with a large enough effect (not every such curve was filed as active); inconclusive = small, poorly fitted or top-dose-only effect, or another doubt; inactive = flat fitted curve, though single readings scatter.

experiment: NFAT Signaling Pathway (AID 444); conditions: Jurkat NFAT-bla M1, carbachol, beta-lactamase ratio, 5 h; at 38 µM (top of the series);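 note: carbachol stimulus at about its EC50 of 1 µM final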
How it was run: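 Jurkat cells with NFAT-driven β-lactamase reporter and co-expressed M1 receptor, stimulated with carbachol (final 1 uM, ~EC50), compound titration, 5 h at 37 °C. CCF4 loaded 1 h at RT; 460/530 nm ratio gave %activity and AC50.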
% is set by controls: 0 for no effect and ±100 for the full control effect.

| Compound | activity change, negative = inhibition |
| --- | --- |
| COc1ccccc1N1CCN(CCN2C(=O)CC3(CCCC3)CC2=O)CC1 | -25.7% |
| O=C1NC(c2cccc([N+](=O)[O-])c2)=CCN1c1ccccc1O | 4.96% |
| C[N+](C)(C)CCO | 2.35% |
| NC(N)=NCCCCN=C(N)N | -22% |
| Brc1ccc([C@H]2CN3CCSC3=N2)cc1 | -10.1% |

experiment: Stat Signaling Pathway (AID 446); conditions: ME-180 (cervical carcinoma) SIE beta-lactamase reporter, IL-6 stimulated, 5 h; series mostly up to 17.2 µM; activity, negative = inhibition: at the top concentration;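 note: ME-180 cervical cancer cells given 40 pM IL-6 alongside compound; SIE-controlled beta-lactamase reporter measured as 460/530 nm FRET emission ratio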
How it was run: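 Normalization used AC90 stimulation (300 pM IL-6) and AC90 inhibition (125 nM pan-JAK inhibitor at 40 pM IL-6). The underlying signal is SIE-driven beta-lactamase in ME-180 cells after 5 h IL-6 exposure with compound.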

| Compound | activity, negative = inhibition | outcome |
| --- | --- | --- |
| COc1ccccc1N1CCN(CCN2C(=O)CC3(CCCC3)CC2=O)CC1 | -6.76% [at 38 µM] | – |
| CCOC(=O)NNc1nncc2ccccc12 | -3.76% | – |
| C[C@]12CCC(=O)C=C1CC[C@@H]1[C@@H]2[C@@H](O)C[C@@]2(C)[C@H]1CC[C@]2(O)C(=O)COC(=O)CCC(=O)O | – | inactive |
| OC(CCCN1CCCCC1)(c1ccccc1)c1ccccc1 | 12.7% | – |
| O=C(CCCCC(=O)Nc1c(I)cc(I)c(C(=O)O)c1I)Nc1c(I)cc(I)c(C(=O)O)c1I | -9.05% | – |
| Cc1ncc(CO)c(CO)c1O | -2.85% | – |
| O=C(O)c1ccccc1S | 6.94% | – |
| O=C1NC(c2cccc([N+](=O)[O-])c2)=CCN1c1ccccc1O | -5.04% [at 38 µM] | – |
| CN(C(=O)C(Cl)Cl)c1ccc(OC(=O)c2ccco2)cc1 | – | inactive |
| CC(=O)Nc1c(I)c(NC(C)=O)c(I)c(C(=O)O)c1I | 5.78% | – |
| OCCOCCN1CCN(C(c2ccccc2)c2ccc(Cl)cc2)CC1 (centres undefined) | 0.506% | – |
| C[C@H]1C[C@@H]2[C@H]([C@@H](O)C[C@@]3(C)[C@H]2CC[C@]3(O)C(=O)CO)[C@@]2(C)C=CC(=O)C=C12 | -3.95% | – |
| O=C(O)/C=C(\CC(=O)O)C(=O)O | 3.68% [at 7.69 µM] | – |
| CC(=O)[C@@]1(O)CC[C@H]2[C@@H]3C[C@H](C)C4=CC(=O)CC[C@]4(C)[C@H]3CC[C@@]21C | 3.36% | – |
| CC(=O)OCC[N+](C)(C)C | 8.01% | – |
| C[N+](C)(C)CCO | -9.04% [at 38 µM] | – |
| CC1(C)O[C@@H]2C[C@H]3[C@@H]4CCC5=CC(=O)C=C[C@]5(C)[C@@]4(F)[C@@H](O)C[C@]3(C)[C@]2(C(=O)CO)O1 | 9.57% | – |
| CN1CCCN(C(c2ccccc2)c2ccc(Cl)cc2)CC1 (centres undefined) | -3.71% | – |
| CCN(CC)CCOc1ccc(/C(=C(\Cl)c2ccccc2)c2ccccc2)cc1 | -13% | – |
| CC1(C)O[C@@H]2C[C@H]3[C@@H]4C[C@H](F)C5=CC(=O)C=C[C@]5(C)[C@@]4(F)[C@@H](O)C[C@]3(C)[C@]2(C(=O)CO)O1 | -1.87% | – |
| CCCCCC(=O)O[C@]1(C(C)=O)CC[C@H]2[C@@H]3CCC4=CC(=O)CC[C@]4(C)[C@H]3CC[C@@]21C | -4.02% | – |
| CCCC(=O)O[C@]1(C(=O)CCl)[C@@H](C)C[C@H]2[C@@H]3CCC4=CC(=O)C=C[C@]4(C)[C@@]3(F)C(=O)C[C@@]21C | -5.64% | – |
| NC(N)=NCCCCN=C(N)N | – | inactive |
| Brc1ccc([C@H]2CN3CCSC3=N2)cc1 | 24.5% [at 38 µM] | – |
